Several values for one entry are separate records, joined by “and”; a condition that tells them apart may be missing. Identical values can stand only once. Results filed as inconclusive are left out. Some structures have more than one record in an assay (separate samples or runs), and their calls can disagree. Activity calls are given as the source filed them. Unless noted, calls follow the shape of the dose curve; as a rule, active = well fitted curve in the direction sought with a large enough effect in the repeat runs; inconclusive = weak or mixed curves; inactive = no such curve, though single readings can be large; an effect the other way counts as inactive or inconclusive.

The nature of assay [1]: qHTS assay to identify small molecule agonists of the androgen receptor (AR) signaling pathway in the presence of an antagonist - cell viability counter screen (AID 1259379). Also: nearly all actives have a fitted effect of over 25% in size. Also: potency is read from the fitted curve at half-maximal effect. The gist of the method: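 Fluorescence from CellTiter-Fluor, added after 15 hr and read 1 hr later, gave cell viability. Cells were MDA-kb2 exposed to compounds (15 concentrations) in the presence of 3.0uM nilutamide at 37C, 0% CO2.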
(Quantitative high-throughput screening tests each substance at several concentrations.)

Assay [2] can be described thus: qHTS assay to identify small molecule agonists of the estrogen receptor beta (ER-beta) signaling pathway - cell viability counter screen (AID 1259380). Also: nearly all actives have a fitted effect of over 30% in size. Also: potency is read from the fitted curve at half-maximal effect. Put shortly:
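Same-well viability counter screen. Cells: ER-beta-UAS-bla HEK293T, plated 6 hr before compound, in 2% charcoal-stripped FBS. Compound exposure 16 hr, 37C; viability by CellTiter-Glo luminescence after 30 min at room temperature.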

A short description of assay [3]: qHTS assay to identify small molecule antagonists of the estrogen receptor beta (ER-beta) signaling pathway - cell viability counter screen (AID 1259382). Also: nearly all actives have a fitted effect of over 55% in size. Also: potency is read from the fitted curve at half-maximal effect. Put shortly: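 Following a 6 hr plating period, HEK293T cells carrying a UAS-driven beta-lactamase reporter under ER-beta control received compounds and 1nM E2 (final). After 16 hr at 37C and 2 hr substrate loading, CellTiter-Glo luminescence indicated viability.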

Assay [4] in a line: qHTS assay to identify small molecule agonists or antagonists of the thyroid stimulating hormone receptor (TSHR) signaling pathway - wild type cell line counter screen (AID 1259384; calls by dose curve). The gist of the method:
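Wild-type HEK293 cells were plated 18 h at 37 C/5% CO2, pin-dosed with compound plus Ro20-1724 medium, held 30 min at room temperature, then given cAMP-d2 and anti-cAMP-cryptate; fluorescence was read after 1 h. Fifteen concentrations, triplicate.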

Assay [5] can be described thus: qHTS assay to identify small molecule agonists of the estrogen receptor alpha (ER-alpha) signaling pathway in the presence of an antagonist - cell viability counter screen (AID 1259386).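 Also: cells exposed to compounds for 22 h at 37 °C before the viability read; nearly all actives have a fitted effect of over 30% in size.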 Also: potency is read from the fitted curve at half-maximal effect. Put shortly: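 Cells are starved of estrogens for 5 days in charcoal-stripped serum, seeded for 24hr and co-treated with ICI-182,780 (10.0nM final) and test compounds. After 22hr at 37C, viability is read as CellTiter-Fluor fluorescence.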

The target of assay [6] is Progesterone receptor (Homo sapiens) (UniProt P06401). In words: qHTS assay to identify small molecule agonists of the progesterone receptor (PR) signaling pathway (AID 1346784; calls by dose curve; also: nearly all actives have a fitted effect of over 30% in size). The gist of the method: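 PR-UAS-bla HEK 293T cells carrying a UAS-driven beta-lactamase reporter were seeded in medium with 2% charcoal-stripped FBS, preincubated 6 hr at 37C, then exposed to compounds in DMSO for 16 hr; agonism was read by LiveBLAzer B/G FRET fluorescence.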
Chain of Progesterone receptor (Homo sapiens) (P06401 whole entry, looked up): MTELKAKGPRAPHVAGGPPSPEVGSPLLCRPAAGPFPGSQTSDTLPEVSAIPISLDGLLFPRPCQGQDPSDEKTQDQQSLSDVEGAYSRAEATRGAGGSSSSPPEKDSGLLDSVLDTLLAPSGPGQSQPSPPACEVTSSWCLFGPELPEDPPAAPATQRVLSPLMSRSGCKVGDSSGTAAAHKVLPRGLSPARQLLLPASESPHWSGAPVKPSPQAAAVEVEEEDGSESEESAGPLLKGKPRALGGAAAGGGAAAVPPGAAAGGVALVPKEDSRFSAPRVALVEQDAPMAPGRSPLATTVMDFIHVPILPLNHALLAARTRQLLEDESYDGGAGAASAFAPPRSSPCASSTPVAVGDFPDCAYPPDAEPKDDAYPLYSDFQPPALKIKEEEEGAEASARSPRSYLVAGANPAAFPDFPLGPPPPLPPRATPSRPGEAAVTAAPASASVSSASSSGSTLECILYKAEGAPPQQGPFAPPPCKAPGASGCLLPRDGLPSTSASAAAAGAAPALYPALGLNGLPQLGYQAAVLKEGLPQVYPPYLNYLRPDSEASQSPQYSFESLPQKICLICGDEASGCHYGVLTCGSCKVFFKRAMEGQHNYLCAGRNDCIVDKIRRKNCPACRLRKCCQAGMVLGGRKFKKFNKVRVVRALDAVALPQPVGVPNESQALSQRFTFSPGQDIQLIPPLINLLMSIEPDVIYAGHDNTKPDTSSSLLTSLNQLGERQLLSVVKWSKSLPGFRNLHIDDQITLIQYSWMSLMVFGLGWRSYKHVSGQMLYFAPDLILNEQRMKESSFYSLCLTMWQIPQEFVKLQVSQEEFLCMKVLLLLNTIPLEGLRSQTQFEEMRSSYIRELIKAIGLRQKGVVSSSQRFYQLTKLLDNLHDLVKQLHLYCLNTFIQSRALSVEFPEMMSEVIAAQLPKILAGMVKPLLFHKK

A short description of assay [7]: qHTS assay to identify small molecule agonists of the progesterone receptor (PR) signaling pathway - cell viability counter screen (AID 1346799; calls by dose curve; also: nearly all actives have a fitted effect of over 45% in size; also: potency is read from the fitted curve at half-maximal effect). Put shortly:
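PR-UAS-bla HEK293T cells, 3,000 per well in medium with 2% charcoal-stripped FBS, were preincubated 6 hr at 37C, then exposed to compounds for 16 hr; viability was read as CellTiter-Glo luminescence after 30 min at room temperature.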

Assay [8] can be described thus: qHTS assay to identify small molecule antagonists of the TGF-beta/Smad signaling pathway - cell viability counter screen (AID 1346824). Also: nearly all actives have a fitted effect of over 50% in size. Also: potency is read from the fitted curve at half-maximal effect. The gist of the method:
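SBE-bla HEK 293T cells were plated overnight at 37 C, then given compounds in DMSO plus TGF-beta1 (added as 0.25 ng/mL solution) for 5 hr. After the bla read, CellTiter-Glo was added to the same wells and luminescence read after 30 min at room temperature.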

The nature of assay [9]: qHTS assay to identify small molecule agonists of the TGF-beta/Smad signaling pathway - cell viability counter screen (AID 1346829). Also: nearly all actives have a fitted effect of over 45% in size. Also: potency is read from the fitted curve at half-maximal effect. The gist of the method: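 After overnight seating at 37 C and 5% CO2, reporter cells got compounds for 5 hr and FRET substrate for 2 hr; cell viability then came from CellTiter-Glo luminescence.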
The nature of assay [10]: qHTS assay to identify small molecule agonists of the TGF-beta/Smad signaling pathway (AID 1346859; active = well fitted activation curve with a large enough effect in the signal ratio in the repeat runs, not every such curve was filed as active; the % refers to the signal ratio; also: series mostly up to about 77 µM). Put shortly: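 HEK 293T cells stably carrying a beta-lactamase reporter driven by the Smad binding element were seeded overnight, exposed to DMSO-dissolved compounds for 5 hr at 37 C, 5% CO2, then loaded with FRET substrate for 2 hr at room temperature.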
Assay [11] has as its target Thyrotropin-releasing hormone receptor (Homo sapiens) (UniProt P34981). In words: qHTS assay to identify small molecule antagonists of the thyrotropin-releasing hormone receptor (TRHR) signaling pathway (AID 1346877; active = well fitted inhibition curve with a large enough effect in the repeat runs, not every such curve was filed as active; also: series mostly up to about 51 µM). Put shortly:
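Cells (TRHR-HEK293) are plated and kept 18 h at 37 °C/5% CO2. A calcium-sensitive dye is added for 2 h, compound follows for 5 min at room temperature, and TRH is then given at 1 nM final.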

Assay [12] has the same target. In words: qHTS assay to identify small molecule agonists of the thyrotropin-releasing hormone receptor (TRHR) signaling pathway (AID 1346891; calls by dose curve; also: series mostly up to about 58 µM). Put shortly: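 TRHR-expressing HEK293 cells were plated 18 h at 37 °C/5% CO2, loaded with calcium dye 2 h at 37 °C, then given compound in DMSO; fluorescence was read kinetically for 3 min at 1 s intervals.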
The target of assay [13] is Androgen receptor (Homo sapiens) (UniProt P10275). In words: qHTS assay to identify small molecule agonists of the androgen receptor (AR) signaling pathway in the presence of an antagonist (AID 1259381; calls by dose curve; also: nearly all actives have a fitted effect of over 15% in size). Put shortly: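 Cells are MDA-kb2 (human breast carcinoma, MMTV-luc, AR/GR responsive). Nilutamide is present at 3.0uM final throughout; compounds are added at 15 concentrations and incubated 16hr at 37C before ONE-Glo luminescence detection.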
Chain of Androgen receptor (Homo sapiens) (P10275 whole entry, looked up): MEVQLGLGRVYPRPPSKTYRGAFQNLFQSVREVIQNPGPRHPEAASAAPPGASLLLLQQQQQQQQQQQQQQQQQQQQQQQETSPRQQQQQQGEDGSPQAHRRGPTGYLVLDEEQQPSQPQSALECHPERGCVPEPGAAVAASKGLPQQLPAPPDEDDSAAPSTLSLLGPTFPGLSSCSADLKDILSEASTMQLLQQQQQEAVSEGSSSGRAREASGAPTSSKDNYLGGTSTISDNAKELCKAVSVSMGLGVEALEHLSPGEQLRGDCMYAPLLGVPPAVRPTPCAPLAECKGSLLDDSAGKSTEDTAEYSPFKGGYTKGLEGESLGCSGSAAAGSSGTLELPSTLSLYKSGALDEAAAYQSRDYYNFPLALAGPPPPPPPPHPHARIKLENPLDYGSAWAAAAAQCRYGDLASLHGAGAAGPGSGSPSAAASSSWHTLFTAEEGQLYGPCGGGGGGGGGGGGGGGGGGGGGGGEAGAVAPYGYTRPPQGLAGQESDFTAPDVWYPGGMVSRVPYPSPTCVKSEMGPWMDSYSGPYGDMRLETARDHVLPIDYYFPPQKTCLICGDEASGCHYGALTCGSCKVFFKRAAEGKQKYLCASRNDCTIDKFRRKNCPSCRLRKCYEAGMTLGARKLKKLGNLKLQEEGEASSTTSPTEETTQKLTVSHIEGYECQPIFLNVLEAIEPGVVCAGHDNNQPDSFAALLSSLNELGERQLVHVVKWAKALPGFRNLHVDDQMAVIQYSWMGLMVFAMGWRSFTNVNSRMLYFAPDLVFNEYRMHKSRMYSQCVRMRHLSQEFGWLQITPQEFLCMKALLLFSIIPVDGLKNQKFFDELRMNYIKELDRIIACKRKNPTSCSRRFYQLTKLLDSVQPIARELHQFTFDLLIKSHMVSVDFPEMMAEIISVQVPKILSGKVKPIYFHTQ

The target of assay [14] is Estrogen receptor (Homo sapiens) (UniProt P03372). Nature of the assay: qHTS assay to identify small molecule agonists of the estrogen receptor alpha (ER-alpha) signaling pathway in the presence of an antagonist (AID 1259383; calls by dose curve; also: top concentration of the series differs between compounds; nearly all actives have a fitted effect of over 15% in size). The gist of the method: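 Cells are hormone-deprived for 5 days (charcoal-stripped FBS, no phenol red), plated for 24hr, spiked with 10.0nM ICI-182,780, then dosed at 15 concentrations. After 22hr at 37C, ONE-Glo luminescence reports ERE-luciferase activity.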
Chain of Estrogen receptor (Homo sapiens) (P03372 whole entry, looked up): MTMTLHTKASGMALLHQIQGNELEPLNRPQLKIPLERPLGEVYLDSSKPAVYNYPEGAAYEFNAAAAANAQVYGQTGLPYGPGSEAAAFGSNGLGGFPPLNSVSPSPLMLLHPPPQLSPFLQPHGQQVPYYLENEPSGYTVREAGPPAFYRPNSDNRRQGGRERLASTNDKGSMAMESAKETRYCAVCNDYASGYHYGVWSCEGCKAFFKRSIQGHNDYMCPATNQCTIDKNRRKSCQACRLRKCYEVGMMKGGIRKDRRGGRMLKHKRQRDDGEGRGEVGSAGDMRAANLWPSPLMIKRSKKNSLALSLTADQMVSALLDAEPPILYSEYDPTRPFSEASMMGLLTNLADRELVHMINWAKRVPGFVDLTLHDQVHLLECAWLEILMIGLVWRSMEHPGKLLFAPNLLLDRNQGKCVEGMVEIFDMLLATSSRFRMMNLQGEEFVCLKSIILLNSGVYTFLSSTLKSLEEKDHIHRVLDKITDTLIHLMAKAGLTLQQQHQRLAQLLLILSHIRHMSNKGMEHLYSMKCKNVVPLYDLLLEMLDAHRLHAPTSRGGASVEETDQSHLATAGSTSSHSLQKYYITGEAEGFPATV

Assay [15] has as its target Thyrotropin receptor (Homo sapiens) (UniProt P16473). Nature of the assay: qHTS assay to identify small molecule antagonists of the thyroid stimulating hormone receptor (TSHR) signaling pathway (AID 1259385; calls by dose curve; also: nearly all actives have a fitted effect of over 20% in size; also: potency is read from the fitted curve at half-maximal effect). Put shortly:
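TSHR-HEK293 cells were plated and held 18 h at 37C/5% CO2, then given compound plus Ro20-1724 and stimulated with TSH at 1.5 ng/mL final. After 30 min at room temperature, cAMP was detected with cAMP-d2/anti-cAMP-cryptate (1 h) by fluorescence.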

Assay [16] addresses Progesterone receptor (Homo sapiens) (UniProt P06401). In words: qHTS assay to identify small molecule antagonists of the progesterone receptor (PR) signaling pathway (AID 1346795; active = well fitted inhibition curve with a large enough effect in the signal ratio in the repeat runs, not every such curve was filed as active; the % refers to the signal ratio). The gist of the method: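 PR-UAS-bla HEK293T cells carrying a UAS-driven beta-lactamase reporter were plated in medium with 2% charcoal-stripped FBS and rested 6 hr at 37C. Compounds were added with 1 nM R5020 (final) for 16 hr, then FRET substrate loaded 2 hr at room temperature.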

Assay [17] can be described thus: qHTS assay to identify small molecule antagonists of the progesterone receptor (PR) signaling pathway - cell viability counter screen (AID 1346798). Also: nearly all actives have a fitted effect of over 50% in size. Also: potency is read from the fitted curve at half-maximal effect. Put shortly:
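PR-UAS-bla HEK293T cells in medium with 2% charcoal-stripped FBS were treated with compounds plus R5020 for 16 hr at 37C. Cell viability was then read by CellTiter-Glo luminescence after 30 min at room temperature in the same wells.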

For assay [18], the target named is Estrogen receptor beta (Homo sapiens) (UniProt Q92731). In words: qHTS assay to identify small molecule agonists of the estrogen receptor beta (ER-beta) signaling pathway (AID 1259377; active = well fitted activation curve with a large enough effect in the signal ratio in the repeat runs, not every such curve was filed as active; the % refers to the signal ratio). The gist of the method: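 ER-beta-UAS-bla HEK293T (GripTite) cells carrying a UAS-driven beta-lactamase reporter, in medium with 2% charcoal-stripped FBS, were exposed to compounds for 16 hr at 37C; LiveBLAzer B/G FRET substrate was then added and fluorescence read after 2 hours at room temperature.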
Chain of Estrogen receptor beta (Homo sapiens) (Q92731 whole entry, looked up): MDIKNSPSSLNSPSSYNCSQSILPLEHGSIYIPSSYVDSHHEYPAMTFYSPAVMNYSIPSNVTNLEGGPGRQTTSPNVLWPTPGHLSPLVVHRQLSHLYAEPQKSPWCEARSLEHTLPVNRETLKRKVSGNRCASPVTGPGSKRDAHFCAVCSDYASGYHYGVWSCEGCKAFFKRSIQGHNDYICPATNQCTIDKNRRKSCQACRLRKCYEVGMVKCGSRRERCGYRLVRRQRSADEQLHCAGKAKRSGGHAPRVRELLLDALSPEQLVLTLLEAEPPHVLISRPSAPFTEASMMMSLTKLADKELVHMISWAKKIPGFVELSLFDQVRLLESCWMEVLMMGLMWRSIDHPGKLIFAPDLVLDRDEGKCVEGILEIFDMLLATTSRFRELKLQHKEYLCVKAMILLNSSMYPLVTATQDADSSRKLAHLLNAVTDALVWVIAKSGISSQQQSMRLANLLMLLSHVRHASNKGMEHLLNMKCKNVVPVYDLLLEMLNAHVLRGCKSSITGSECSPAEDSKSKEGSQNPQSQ

The target is the same in assay [19]. In words: qHTS assay to identify small molecule antagonists of the estrogen receptor beta (ER-beta) signaling pathway (AID 1259378; active = well fitted inhibition curve with a large enough effect in the signal ratio in the repeat runs, not every such curve was filed as active; the % refers to the signal ratio). Put shortly: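 ER-beta-UAS-bla HEK293T (GripTite) cells in 2% charcoal-stripped FBS medium were preincubated 6 hr at 37C, dosed with compound, then stimulated with 1 nM E2 (final) for 16 hr; beta-lactamase reporter read by B/G FRET fluorescence after 2 hr substrate loading.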
% is scaled to controls: 0 for no effect and ±100 for the full control effect.

Chain of Thyrotropin-releasing hormone receptor (Homo sapiens) (P34981 whole entry, looked up): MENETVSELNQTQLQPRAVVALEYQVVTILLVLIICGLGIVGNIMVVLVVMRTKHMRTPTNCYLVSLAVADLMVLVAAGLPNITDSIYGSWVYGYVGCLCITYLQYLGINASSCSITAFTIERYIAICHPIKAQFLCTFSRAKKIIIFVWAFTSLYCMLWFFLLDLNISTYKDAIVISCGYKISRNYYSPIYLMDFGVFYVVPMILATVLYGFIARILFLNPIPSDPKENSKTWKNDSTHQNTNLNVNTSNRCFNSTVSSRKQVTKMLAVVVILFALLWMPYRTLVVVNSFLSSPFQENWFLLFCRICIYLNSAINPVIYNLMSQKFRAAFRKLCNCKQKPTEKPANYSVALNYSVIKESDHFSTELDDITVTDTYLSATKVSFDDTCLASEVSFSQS
Chain of Thyrotropin receptor (Homo sapiens) (P16473 whole entry, looked up): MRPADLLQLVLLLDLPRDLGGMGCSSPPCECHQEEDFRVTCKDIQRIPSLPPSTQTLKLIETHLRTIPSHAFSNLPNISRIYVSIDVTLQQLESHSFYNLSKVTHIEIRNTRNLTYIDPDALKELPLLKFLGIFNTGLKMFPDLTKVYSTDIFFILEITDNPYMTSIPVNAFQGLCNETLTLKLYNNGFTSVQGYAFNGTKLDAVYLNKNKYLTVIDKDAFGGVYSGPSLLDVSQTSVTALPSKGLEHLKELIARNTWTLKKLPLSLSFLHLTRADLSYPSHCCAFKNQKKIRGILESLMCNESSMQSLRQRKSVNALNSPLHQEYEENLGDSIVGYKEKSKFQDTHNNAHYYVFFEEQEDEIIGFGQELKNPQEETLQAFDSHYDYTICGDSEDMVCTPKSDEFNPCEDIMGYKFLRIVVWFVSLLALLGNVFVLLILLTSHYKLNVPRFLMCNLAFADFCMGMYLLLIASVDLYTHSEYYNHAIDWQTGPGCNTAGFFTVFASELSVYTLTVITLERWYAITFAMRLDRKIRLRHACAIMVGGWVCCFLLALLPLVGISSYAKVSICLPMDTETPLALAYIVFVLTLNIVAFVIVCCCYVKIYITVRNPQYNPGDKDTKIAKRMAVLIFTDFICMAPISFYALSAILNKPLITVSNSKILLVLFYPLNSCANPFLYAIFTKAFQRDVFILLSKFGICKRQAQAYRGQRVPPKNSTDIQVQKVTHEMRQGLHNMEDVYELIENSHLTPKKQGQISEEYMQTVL

Consider `Nc1ccc([N+](=O)[O-])cc1N`, for which the Potency in [1] is 61.1 µM (active) and 30.6 µM (active); in assay [2], 21.7 µM (active) and inactive; in [5], 48.5 µM (active) and 38.6 µM (active). The Potency entry in assay [3], in assay [4], in assay [6], in [7], in assay [8] and in assay [9] was “inactive” each time. The Potency result in assay [10] and in assay [11] was “inactive” each time. Besides, the call in [12] was inactive.
`O=C(O)c1nn(Cc2ccc(Cl)cc2Cl)c2ccccc12`: the Potency entry in [1], in assay [14], in assay [4], in [15], in assay [5] and in [6] was “inactive” each time. The Potency entry in assay [16], in [17], in [7], in assay [8], in [9] and in assay [11] was “inactive” each time. In assay [2], the Potency was 27.1 µM (active) and 26.6 µM (active). The result in assay [13] and in assay [12] was inactive.
Take `Nc1ncn[nH]1`: the Potency result in [18], in [19], in assay [1], in assay [2], in assay [3] and in [4] was “inactive” each time. The Potency entry in [15], in assay [5], in assay [6], in assay [16], in assay [17] and in assay [7] was “inactive” throughout. Further, the Potency entry in [8], in assay [9] and in assay [10] was “inactive” in each case.
On to `Cn1c(-c2ccccc2)cc(-c2ccccc2)[n+]1C`, for which the Potency entry in [18], in assay [19], in assay [2], in assay [3], in assay [14] and in assay [4] was “inactive” each time. The Potency entry in assay [15], in assay [16], in assay [17], in assay [7], in assay [9] and in assay [10] was “inactive” throughout. In [11], the Potency entry was “inactive”. For the same compound, in assay [1], the Potency is 24.3 µM (active) and 19.3 µM (active). Also, the call in assay [12] was inactive.
Turning to `O=C1Nc2ccc(Cl)cc2C(c2ccccc2)=NC1O` (configuration not stated), the Potency entry in [18], in assay [19], in assay [1], in assay [2], in assay [3] and in assay [4] was “inactive” in each case. The Potency result in [15], in [5], in assay [6], in [16], in assay [17] and in [7] was “inactive” in each case. Also, the Potency entry in assay [8], in assay [9] and in [10] was “inactive” throughout.
As for `ClC(Cl)(Cl)Br`, the Potency entry in [18], in [1], in assay [2], in assay [3], in assay [4] and in [15] was “inactive” throughout. Besides, the Potency result in [5], in assay [6], in assay [16], in assay [17], in assay [7] and in [9] was “inactive” each time. Besides, the Potency entry in [10] and in [11] was “inactive” each time. Moreover, the activity, negative = inhibition in assay [19] was -1.76% [at 19 µM] (inactive). Further, the compound was classed as inactive in assay [12].
`CCC[CH2][Sn]([Cl])([CH2]CCC)[CH2]CCC`: the Potency in assay [1] was 687 nM (active) and 1.54 µM (active); in assay [2], 1.22 µM (active) and 1.37 µM (active); in assay [3] it was 1.73 µM (active) and 1.93 µM (active); in [15], 12.2 µM (active); in [5] it was 10.9 µM (active) and 30.6 µM (active); in assay [17] it was 1.73 µM (active) and 3.44 µM (active). Besides, the Potency in assay [7] was 1.73 µM (active) and 2.17 µM (active); in assay [8] it was 1.38 µM (active) and 2.19 µM (active); in assay [9] it was 1.55 µM (active) and 977 nM (active). Also, the Potency result in assay [14] and in [4] was “inactive” throughout.
As for `CNC(=O)Oc1cccc2c1OC(C)(C)C2`, the Potency result in [19], in [1], in assay [2], in assay [3], in assay [14] and in assay [4] was “inactive” in each case. The Potency result in assay [15], in assay [5], in assay [6], in [16], in assay [17] and in [7] was “inactive” each time. Further, the Potency result in [8], in assay [9], in assay [10] and in assay [11] was “inactive” throughout. In addition, the result in assay [13] and in [12] was inactive.

(Values after PubChem BioAssay (Tox21).)
